# Source: PubChem BioAssay AID1159580 (chemical genetic matrix, 2015)
# Hit rate of the full screen: of about 5,500 compounds, about 2,000 (36%) were called active. Another 18% or so got no clear call; they are omitted. The list shows a part of the results. A number with no mark means an inactive call. Cut-off read from the data, not from the text of the source: active = normalized growth mostly below about 0.91 (no sharp cut-off); inconclusive = no clear call, values can overlap the other calls; inactive = mostly above about 0.92.
# Test: chemical genetic growth profiling, strain panel (AID 1159580);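 note: tested at 20 µM; growth read once vehicle control cultures reached saturation at 30 °C; 1 = growth at the plate median or of vehicle wells; lower values mean less growth of the strain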
# Conditions: growth OD
# [1] = S. cerevisiae deletion strains, locus YDL101C, strain DUN1, hits give low values
# [2] = S. cerevisiae deletion strains, locus YHR030C, strain SLT2, hits give low values
smiles,measurement,setting,value
CCCCCn1c(Sc2ncc([N+](=O)[O-])s2)n[nH]c1=O,normalized growth,"S. cerevisiae deletion strains, locus YAL013W, strain DEP1, hits give low values",0.592 (active)
same,normalized growth,"S. cerevisiae deletion strains, locus YBR229C, strain ROT2, hits give low values",0.463 (active)
same,normalized growth,"S. cerevisiae deletion strains, locus YCL061C, strain MRC1, hits give low values",0.67 (active)
same,normalized growth,[1],0.559 (active)
same,normalized growth,"S. cerevisiae deletion strains, locus YDL134C, strain PPH21, hits give low values",0.099 (active)
same,normalized growth,"S. cerevisiae deletion strains, locus YDR150W, strain NUM1, hits give low values",0.615 (active)
same,normalized growth,"S. cerevisiae deletion strains, locus YEL061C, strain CIN8, hits give low values",0.0768 (active)
same,normalized growth,"S. cerevisiae deletion strains, locus YGR078C, strain PAC10, hits give low values",0.499 (active)
same,normalized growth,[2],0.0794 (active)
same,normalized growth,"S. cerevisiae deletion strains, locus YHR087W, strain rtc3, hits give low values",0.53 (active)
same,normalized growth,"S. cerevisiae deletion strains, locus YJL187C, strain SWE1, hits give low values",0.493 (active)
same,normalized growth,"S. cerevisiae deletion strains, locus YJR043C, strain POL32, hits give low values",0.695 (active)
same,normalized growth,"S. cerevisiae deletion strains, locus YJR075W, strain HOC1, hits give low values",0.471 (active)
same,normalized growth,"S. cerevisiae deletion strains, locus YKL190W, strain CNB1, hits give low values",0.0782 (active)
same,normalized growth,"S. cerevisiae deletion strains, locus YLR039C, strain RIC1, hits give low values",0.134 (active)
same,normalized growth,"S. cerevisiae deletion strains, locus YLR058C, strain SHM2 (second series), hits give low values",0.675 (active)
same,normalized growth,"S. cerevisiae deletion strains, locus YLR085C, strain ARP6, hits give low values",0.0989 (active)
same,normalized growth,"S. cerevisiae deletion strains, locus YLR262C, strain YPT6, hits give low values",0.123 (active)
same,normalized growth,"S. cerevisiae deletion strains, locus YML094W, strain GIM5, hits give low values",0.22 (active)
same,normalized growth,"S. cerevisiae deletion strains, locus YMR219W, strain ESC1, hits give low values",0.624 (active)
same,normalized growth,"S. cerevisiae deletion strains, locus YMR263W, strain SAP30, hits give low values",0.669 (active)
same,normalized growth,"S. cerevisiae deletion strains, locus YNL153C, strain GIM3, hits give low values",0.0882 (active)
same,normalized growth,"S. cerevisiae deletion strains, locus YNL298W, strain CLA4 (second series), hits give low values",0.0804 (active)
same,normalized growth,"S. cerevisiae deletion strains, locus YNL322C, strain KRE1, hits give low values",0.917 (active)
same,normalized growth,"S. cerevisiae deletion strains, locus YNR030W, strain Alg12, hits give low values",0.0933 (active)
same,normalized growth,"S. cerevisiae deletion strains, locus YPL055C, strain LGE1, hits give low values",0.292 (active)
same,normalized growth,"S. cerevisiae deletion strains, locus YPL241C, strain CIN2, hits give low values",0.1 (active)
same,normalized growth,"S. cerevisiae deletion strains, locus YPR135W, strain CTF4, hits give low values",0.186 (active)
same,normalized growth,"S. cerevisiae strains, strain wild type, hits give low values",0.0897 (active)
CCC(C)Cn1c(Sc2ncc([N+](=O)[O-])s2)n[nH]c1=O (stereo not given),normalized growth,"S. cerevisiae deletion strains, locus YAR019C, strain CDC15, hits give low values",0.853 (active)
same,normalized growth,"S. cerevisiae deletion strains, locus YBL105C, strain PKC1, hits give low values",0.893 (active)
same,normalized growth,"S. cerevisiae deletion strains, locus YBR135W, strain CKS1, hits give low values",0.867 (active)
same,normalized growth,"S. cerevisiae deletion strains, locus YBR136W, strain MEC1, hits give low values",0.888 (active)
same,normalized growth,"S. cerevisiae deletion strains, locus YBR160W, strain CDC28, hits give low values",0.894 (active)
same,normalized growth,"S. cerevisiae deletion strains, locus YDL017W, strain CDC7, hits give low values",0.895 (active)
same,normalized growth,"S. cerevisiae deletion strains, locus YDL028C, strain MPS1, hits give low values",0.895
same,normalized growth,[1],0.932
same,normalized growth,"S. cerevisiae deletion strains, locus YDL108W, strain KIN28, hits give low values",0.878 (active)
same,normalized growth,"S. cerevisiae deletion strains, locus YDL132W, strain cdc53, hits give low values",0.849 (active)
same,normalized growth,"S. cerevisiae deletion strains, locus YDL214C, strain PRR2, hits give low values",0.794
same,normalized growth,"S. cerevisiae deletion strains, locus YDR052C, strain DBF4, hits give low values",0.93
same,normalized growth,"S. cerevisiae deletion strains, locus YDR054C, strain cdc34, hits give low values",0.825 (active)
same,normalized growth,"S. cerevisiae deletion strains, locus YDR226W, strain ADK1, hits give low values",0.884 (active)
same,normalized growth,"S. cerevisiae deletion strains, locus YDR477W, strain SNF1, hits give low values",0.711
same,normalized growth,"S. cerevisiae deletion strains, locus YER123W, strain YCK3, hits give low values",0.649
same,normalized growth,"S. cerevisiae deletion strains, locus YER133W, strain GLC7, hits give low values",0.69 (active)
same,normalized growth,"S. cerevisiae deletion strains, locus YFL009W, strain cdc4, hits give low values",0.844 (active)
same,normalized growth,"S. cerevisiae deletion strains, locus YFL029C, strain CAK1, hits give low values",0.848 (active)
same,normalized growth,"S. cerevisiae deletion strains, locus YFR003C, strain YPI1, hits give low values",0.901 (active)
same,normalized growth,"S. cerevisiae deletion strains, locus YFR019W, strain FAB1, hits give low values",0.838
same,normalized growth,"S. cerevisiae deletion strains, locus YFR028C, strain CDC14, hits give low values",0.888 (active)
same,normalized growth,"S. cerevisiae deletion strains, locus YGR040W, strain KSS1, hits give low values",0.751
same,normalized growth,"S. cerevisiae deletion strains, locus YGR052W, strain FMP48, hits give low values",0.776
same,normalized growth,"S. cerevisiae deletion strains, locus YGR092W, strain DBF2, hits give low values",0.469 (active)
same,normalized growth,[2],0.772 (active)
same,normalized growth,"S. cerevisiae deletion strains, locus YHR079C, strain IRE1, hits give low values",0.657
same,normalized growth,"S. cerevisiae deletion strains, locus YHR082C, strain KSP1, hits give low values",0.926
same,normalized growth,"S. cerevisiae deletion strains, locus YHR205W, strain SCH9, hits give low values",0.806
same,normalized growth,"S. cerevisiae deletion strains, locus YIL147C, strain SLN1, hits give low values",0.896
same,normalized growth,"S. cerevisiae deletion strains, locus YJL095W, strain BCK1, hits give low values",0.651
same,normalized growth,"S. cerevisiae deletion strains, locus YJL128C, strain PBS2, hits give low values",0.938
same,normalized growth,"S. cerevisiae deletion strains, locus YJL157C, strain FAR1, hits give low values",0.763
same,normalized growth,"S. cerevisiae deletion strains, locus YJR016C, strain ILV3, hits give low values",0.877 (active)
same,normalized growth,"S. cerevisiae deletion strains, locus YJR066W, strain TOR1 (second series), hits give low values",0.492 (active)
same,normalized growth,"S. cerevisiae deletion strains, locus YJR066W, strain TOR1, hits give low values",0.778
same,normalized growth,"S. cerevisiae deletion strains, locus YKL048C, strain ELM1, hits give low values",0.963
same,normalized growth,"S. cerevisiae deletion strains, locus YKL067W, strain YNK1, hits give low values",0.792
same,normalized growth,"S. cerevisiae deletion strains, locus YKL101W, strain HSL1, hits give low values",0.838
same,normalized growth,"S. cerevisiae deletion strains, locus YKL193C, strain SDS22, hits give low values",0.849 (active)
same,normalized growth,"S. cerevisiae deletion strains, locus YKL203C, strain TOR2, hits give low values",0.795
same,normalized growth,"S. cerevisiae deletion strains, locus YLR113W, strain HOG1, hits give low values",0.598 (active)
same,normalized growth,"S. cerevisiae deletion strains, locus YLR133W, strain CKI1, hits give low values",0.805
same,normalized growth,"S. cerevisiae deletion strains, locus YLR403W, strain SFP1, hits give low values",0.56 (active)
same,normalized growth,"S. cerevisiae deletion strains, locus YML070W, strain DAK1, hits give low values",0.759
same,normalized growth,"S. cerevisiae deletion strains, locus YMR001C, strain CDC5, hits give low values",0.88 (active)
same,normalized growth,"S. cerevisiae deletion strains, locus YMR205C, strain PFK2 (second series), hits give low values",0.844
same,normalized growth,"S. cerevisiae deletion strains, locus YMR277W, strain FCP1, hits give low values",0.846 (active)
same,normalized growth,"S. cerevisiae deletion strains, locus YNL006W, strain LST8, hits give low values",0.894 (active)
same,normalized growth,"S. cerevisiae deletion strains, locus YNL020C, strain ARK1, hits give low values",0.826
same,normalized growth,"S. cerevisiae deletion strains, locus YNL161W, strain CBK1, hits give low values",0.875 (active)
same,normalized growth,"S. cerevisiae deletion strains, locus YNL183C, strain NPR1, hits give low values",0.652
same,normalized growth,"S. cerevisiae deletion strains, locus YNL207W, strain RIO2, hits give low values",0.867 (active)
same,normalized growth,"S. cerevisiae deletion strains, locus YNL222W, strain SSU72, hits give low values",0.865 (active)
same,normalized growth,"S. cerevisiae deletion strains, locus YNL307C, strain MCK1 (second series), hits give low values",0.714
same,normalized growth,"S. cerevisiae deletion strains, locus YOL078W, strain AVO1, hits give low values",0.856 (active)
same,normalized growth,"S. cerevisiae deletion strains, locus YOL136C, strain PFK27, hits give low values",0.766
same,normalized growth,"S. cerevisiae deletion strains, locus YOR061W, strain CKA2, hits give low values",0.85
same,normalized growth,"S. cerevisiae deletion strains, locus YOR119C, strain RIO1, hits give low values",0.735
same,normalized growth,"S. cerevisiae deletion strains, locus YOR231W, strain MKK1, hits give low values",0.722
same,normalized growth,"S. cerevisiae deletion strains, locus YOR329C, strain SCD5, hits give low values",0.908
same,normalized growth,"S. cerevisiae deletion strains, locus YPL031C, strain PHO85, hits give low values",0.674
same,normalized growth,"S. cerevisiae deletion strains, locus YPL153C, strain RAD53, hits give low values",0.657 (active)
same,normalized growth,"S. cerevisiae deletion strains, locus YPL204W, strain HRR25, hits give low values",0.683
same,normalized growth,"S. cerevisiae deletion strains, locus YPL209C, strain IPL1, hits give low values",0.891 (active)
same,normalized growth,"S. cerevisiae deletion strains, locus YPL256C, strain CLN2, hits give low values",0.695 (active)
same,normalized growth,"S. cerevisiae deletion strains, locus YPR025C, strain CCL1, hits give low values",0.888 (active)
same,normalized growth,"S. cerevisiae deletion strains, locus YPR106W, strain ISR1, hits give low values",0.943
same,normalized growth,"S. cerevisiae deletion strains, locus YPR111W, strain DBF20, hits give low values",0.938
same,normalized growth,"S. cerevisiae deletion strains, strain NNK1, hits give low values",0.932
same,normalized growth,"S. cerevisiae deletion strains, strain TSCII, hits give low values",0.85 (active)
